Screening results from PubChem.
TEAD-YAP block = TEAD-YAP interaction inhibition, primary screen, TEAD-YAP interaction inhibitor project, luminescence, HEK-TIYL cells; TEAD-Gal4/YAP UAS-luciferase luminescence; hit rate 1.4% among 640,000; inhibition, % at 9.12 µM; in the data active = inhibition above about 32%
FBW7 activator = FBW7 E3 ligase activators, primary screen, biochemical, AlphaScreen, human; F-box/WD repeat-containing protein 7 (Homo sapiens), Q969H0; hit rate 0.13% among 650,000; normalized activity (activation), % at 26.1 µM; AlphaScreen FBW7–phospho-cyclin E peptide binding, activator screen; in the data active = normalized activity above about 1.9%;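 also: purified mutant Fbw7 with reduced substrate affinity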
MITF primary = MITF inhibitors, primary screen, biochemical, AlphaScreen, human | Microphthalmia-associated transcription factor (Homo sapiens), O75030 | AlphaScreen MITF homodimerization, bead proximity signal | inhibition, % at 2.6 µM | hit rate 0.91% among 650,000; in the data active = inhibition above about 50%
Target sequence (O75030 whole entry, looked up): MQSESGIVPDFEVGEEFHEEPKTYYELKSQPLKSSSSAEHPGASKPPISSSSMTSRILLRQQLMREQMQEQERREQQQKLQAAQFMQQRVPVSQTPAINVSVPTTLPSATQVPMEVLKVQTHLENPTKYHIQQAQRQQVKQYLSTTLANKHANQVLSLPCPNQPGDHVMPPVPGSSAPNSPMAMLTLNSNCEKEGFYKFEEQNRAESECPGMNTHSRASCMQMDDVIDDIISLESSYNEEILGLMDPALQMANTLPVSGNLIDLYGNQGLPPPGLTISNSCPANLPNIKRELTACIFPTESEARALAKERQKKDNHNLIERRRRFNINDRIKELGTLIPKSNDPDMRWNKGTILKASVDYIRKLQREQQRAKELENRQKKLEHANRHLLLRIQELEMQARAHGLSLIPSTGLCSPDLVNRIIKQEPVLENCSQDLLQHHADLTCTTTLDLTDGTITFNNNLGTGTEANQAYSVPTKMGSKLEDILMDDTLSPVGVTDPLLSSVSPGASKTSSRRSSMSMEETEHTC
GPR151 ag = activators of human GPR151, primary screen, cell-based, PathHunter beta-arrestin, luminescence | G-protein coupled receptor 151 (Homo sapiens), Q8TDV0 | PathHunter beta-arrestin GPR151 cells | activation, % at 11.2 µM | hit rate 1% among 650,000; in the data active = activation above about 4.9%
Numbers stand for hits; – = inactive. An excerpt weighted towards active compounds, which were near 3.4% of everything screened.

SMILES | TEAD-YAP block | FBW7 activator | MITF primary | GPR151 ag
COc1ccccc1-c1c(C(F)(F)F)oc2cc(OC(=O)N3CCOCC3)ccc2c1=O | 52 | – | – | –
COc1ccc2c(c1)c(CC(=O)Nc1ccccn1)c(C)n2C(=O)c1ccc(Cl)cc1 | 37 | – | – | –
COc1ccc(-c2cnc(NCc3cnc(C)cn3)nc2)cc1 | 46 | – | – | –
O=C(N1CCOCC1)N1CCCC(c2ncncc2-c2ccncc2)C1 (centres undefined) | – | 2.2 | – | –
Nc1ccc(-c2nc3cc(Cc4ccc5oc(-c6ccc(N)cc6)nc5c4)ccc3o2)cc1 | – | – | – | –
O=C(Nc1sc2c(c1C(=O)NC1CCCCC1)CCCC2)c1ccncc1 | – | – | – | –
CC(C)NC1CCC(Nc2cc(Nc3ccccc3C(N)=O)c(C(F)(F)F)cn2)CC1 (centres undefined) | 94 | – | – | –
CCCCOC(=O)c1cccc(NC(=O)COc2ccc(Br)cc2Br)c1 | 58 | – | – | –
Cc1ccc(OCC(=O)Nc2ccc(F)c([N+](=O)[O-])c2)cc1C | – | – | – | –
COc1ccc(NS(=O)(=O)c2ccc(NC(=O)c3cccc([N+](=O)[O-])c3)cc2)cc1 | 33 | – | – | –
O=c1oc2c(ccc3c(O)cccc32)c2c1CCCC2 | 45.3 | – | – | –
COc1cc(OC)cc(C(=O)N/N=C(\C)CC(=O)Nc2ccccn2)c1 | 56 | – | – | –
Cc1ccc2oc(-c3cccc(N)c3C)nc2c1 | 43 | – | – | –
O=C(c1cc(-c2cccnc2)nc2ccc(Cl)cc12)N1CCN(c2ncccn2)CC1 | – | – | – | –
CCc1cc2c(cc3c(=O)n(CCCC(=O)O)ncn32)s1 | 35 | – | – | –
CC1=CC(C)(C)N2C(=O)C(=O)c3cc(OC(=O)C4CCCO4)cc1c32 (centres undefined) | 57 | – | – | –
C/C(Cc1nc2ccccc2[nH]1)=N/Nc1ccccc1 | – | – | – | –
CCc1ccc2oc(-c3cc(N)ccc3O)nc2c1 | 38 | – | – | –
CCOc1ccc2nc(NC(=O)c3ccccc3SCCOC)sc2c1 | – | – | – | –
CCn1nc(C)cc1C(=O)N(CC1CCCO1)c1nc2cc(C)cc(C)c2s1 (centres undefined) | 41 | – | – | –
Cc1nc(-c2cc3cc(Cl)cc(Cl)c3oc2=O)cs1 | – | – | – | –
CC(=O)N(CN1C(=O)c2ccc(Br)cc2C1=O)c1ccc(C(=O)Oc2ccccc2)cc1 | – | – | – | –
CC(=O)Nc1ccc(/C=C2\CCc3ccccc3C2=O)cc1 | 70 | – | – | –
C=C(C)CNC(=S)Nc1ccccn1 | – | – | – | –
O=C(Cn1ccc(C(F)(F)F)n1)N/N=C/c1ccc(O)c(O)c1O | – | – | 65 | –
SMILES | TEAD-YAP block | FBW7 activator | MITF primary | GPR151 ag
Cc1c(N2C(=O)CS/C2=N\N=C2/C(=O)Nc3ccccc32)c(=O)n(-c2ccccc2)n1C | – | – | – | –
COc1ccccc1Nc1nc(C2(C)CC(CC(C)C)C(=O)O2)cs1 (centres undefined) | 54.9 | – | – | –
CC(C)Oc1ccc(C(=O)Nc2sc3c(c2C#N)CCC3)cc1 | – | – | – | –
COc1ccc(C)cc1S(=O)(=O)N(CC(=O)N1CCCCCC1)c1ccccc1 | – | – | – | –
COc1ccc(S(=O)(=O)N(CC(=O)Nc2c(C)cccc2C)c2ccc(C)cc2)cc1 | – | – | – | –
O=C(NCc1cccc(C(F)(F)F)c1)c1cccc(N2CCC(N3CCOCC3)CC2)n1 | 36 | – | – | –
COc1ccc(-c2nc(NCCc3ccc(O)cc3)c3[nH]cnc3n2)cn1 | 33 | – | – | –
Fc1ccc2nc(Nc3nc(-c4ccncc4)cs3)sc2c1 | – | – | – | –
CCOC(=O)C(=O)Nc1cc(OCC)c(NC(=O)c2ccccc2Cl)cc1OCC | – | – | – | –
Cc1cc(CNc2nc3nonc3nc2N(C)C)nn1C | – | – | – | –
Cc1cccc(C)c1OCC(=O)NNC(=O)COc1ccc(C(C)C)cc1 | – | – | – | –
C=CCN1C(=O)NC(=O)/C(=C/C=C/c2ccco2)C1=O | – | – | – | –
CC(=O)c1ccc(N2CCN(CC(=O)Nc3ncc(C)s3)CC2)cc1 | – | – | – | –
N#Cc1c(N)nc(SCC(=O)c2ccc(F)cc2)c(C#N)c1-c1ccc(O)cc1 | 34 | – | – | –
COc1cc(/C=C2/C(=O)N(C)c3ccccc32)cc(OC)c1O | 41 | – | – | –
Cc1[nH]ncc1-c1ccc2cnc(Nc3ccc(-n4cnc(N5CCOCC5)n4)cc3)nc2c1 | 85 | – | – | –
CCN(CC)C(=O)C1CCCN(c2nc(NCCN3CCOCC3)c3ncn(C(C)C)c3n2)C1 (centres undefined) | – | – | – | –
CCOC(=O)c1cnc(OC)[nH]c1=O | – | – | – | –
CSc1ccc(NC(=O)C2CC23CCN(C(=O)Cn2cnc4ccccc42)CC3)cc1 (centres undefined) | – | – | – | –
CCC(=O)NC(c1ccccc1Cl)c1cc(Cl)c2cccnc2c1O (centres undefined) | 50.3 | – | – | –
O=c1[nH]c(-c2ccc3c(c2)OCO3)nc2sc3c(c12)CCCC3 | – | – | – | –
O=C(Cc1ccccc1Br)NNC(=O)c1ccncc1 | – | – | – | –
Cc1sc2ncn3c(=O)n(CC(=O)N4CCCC4)nc3c2c1C | – | – | – | –
COc1cccc(N2CCN(C(=O)c3ccc(CS(=O)c4ccc(C)cc4)o3)CC2)c1 (centres undefined) | 63 | – | – | –
CCC(=O)/C(C)=C(\NC(=O)c1ccccc1)c1ccccc1 | – | – | – | –
SMILES | TEAD-YAP block | FBW7 activator | MITF primary | GPR151 ag
COc1ccc2c(c1)CC(c1nc3cc(-c4ccncc4)ccc3c(=O)[nH]1)CO2 (centres undefined) | – | – | – | –
c1ccc(-c2cnc(N3CCC4(CC3)OCCO4)nc2)cc1 | 70 | – | – | –
COc1ccc(/C=C2\SC(=Nc3cccc(C)c3C)NC2=O)c(OC)c1 | – | – | – | –
COc1cc(C2C3=C(COC3=O)Nc3ccc4ccccc4c32)ccc1O (centres undefined) | 56 | – | – | –
CC(C)N(CCNc1nc(Nc2ccc(N3CCOCC3)cc2)nc2c1ncn2CCN1CCCC1=O)C(C)C | – | – | – | –
CCOc1ccccc1C1CC(c2ccc(C)cc2)=NN1C(C)=O (centres undefined) | – | – | – | –
CC(c1ccccc1)N1COc2c(cc(Cl)c3cccnc23)C1 (centres undefined) | 48 | – | 64 | –
CCOC(=O)CSc1nnnn1-c1ccccc1F | – | – | – | –
CC1CCc2sc(NC(=O)c3cc(Cl)ccc3[N+](=O)[O-])c(C#N)c2C1 (centres undefined) | 51 | – | – | –
CC1=C(C(=O)OC(C)C)C(c2ccc(F)c(Br)c2)NC(=O)N1 (centres undefined) | – | – | – | –
CC(Nc1cc(N2CCN(C(=O)c3cccc(Cl)c3)CC2)ccc1[N+](=O)[O-])C12CC3CC(CC(C3)C1)C2 (centres undefined) | – | – | – | –
CCOc1ccc(Nc2nc(Nc3ccc(NC(C)=O)cc3)nc(C)c2[N+](=O)[O-])cc1 | 44 | – | – | –
Cc1ccc(S(=O)(=O)Nc2ccccc2C(=O)Nc2nc3ccc(Br)cc3s2)cc1 | 55 | – | – | –
